Results filed as inconclusive are left out. Where a call stands in place of a potency, no number is given. Activity calls are given as the source filed them. Calls follow the shape of the dose curve; as a rule, active = well fitted activation curve with a large enough effect in the signal ratio in the repeat runs (not every such curve was filed as active); inconclusive = weak or mixed curves; inactive = flat fitted curve, though single readings scatter; the % refers to the signal ratio.
Potency is read from the fitted curve at half-maximal effect.

The assay is described as follows: p53 small molecule agonists, cell-based qHTS assay (AID 1963582). To be noted: HCT-116 p53RE-bla reporter, beta-lactamase FRET ratio, 16 h; series mostly up to 66 µM. An excerpt:
National Center for Advancing Translational Sciences [NCATS]
Division of Preclinical Innovation [DPI]
U.S. Environmental Protection Agency [EPA]
National Institutes of Environmental Health Sciences [NIEHS]
National Toxicology Program [NTP]
U.S. Food and Drug Administration [FDA]
p53, a tumor suppressor protein, is activated following cellular insult, including DNA damage and other cellular stresses. The activation of p53 regulates cell fate by inducing DNA repair, cell cycle arrest, apoptosis, or cellular senescence. The activation of p53, therefore, is a good indicator of DNA damage and other cellular stresses. […] The activation of the reporter gene under culture conditions can be detected by fluorescence intensity. This cell line was used to screen the Tox21 10K compound library in a 1536-well plate format and to identify agonists that activate the p53 signaling pathway.
Tox21 Assay Protocol Summary:
The p53RE-bla cells were dispensed at 4,000 cells/5 ul/well in 1536-well black wall/clear bottom plates using a Multidrop dispenser. After the assay plates were incubated at a 37 C/5% CO2 incubator for 5 hours, 23 nL of compounds dissolved in DMSO, positive controls or DMSO only was transferred to the assay plate by a pin tool. The plates were incubated at 37 C for 16 hours. After 1 uL of LiveBLAzerTM B/G FRET substrate was added using a Flying Reagent Dispenser, the plates were incubated at room temperature for 2 hours, and fluorescence intensity was measured by an Envision plate reader.
A general note: In qHTS, concentration-response curves come from the screen itself.
As for `CC(C(=O)O)c1cccc(Oc2ccccc2)c1` (stereo not given), the Potency entry is “inactive”. The entry for `CC(C)c1ccc2sc3ccccc3c(=O)c2c1` is “inactive”; for `OCCN1CN(CCO)CN(CCO)C1` it is “inactive”; for `CCN(CC)CCNC(=O)COc1ccc(Cl)cc1` it is “inactive”.

Regarding `CCN(CC)C(=O)N(CC)CC`, the Potency entry is “inactive”. For the compound `COc1ccc(C)cc1[N+](=O)[O-]`, the Potency entry is “inactive”. For `CCC(C)CCCC(C)(C)O` (stereo not given), the Potency result is “inactive”. As to `C=C(C)C(=O)OCC[N+](C)(C)C`, the Potency entry was “inactive”. Next, `CCc1ccc(C(=O)C(C)CN2CCCCC2)cc1` (stereo not given): “inactive”.

In the case of `Cc1cccc2nccnc12`, the Potency entry was “inactive”.

Consider `Cc1nc2n(c(=O)c1CCN1CCC(C(=O)c3ccc(F)cc3)CC1)CCS2`, for which the Potency entry is “inactive”.

`CN(C)CCCCl`: the Potency result is “inactive”. Next, `O=C1c2ccccc2C(=O)C1(O)O`: 36.5 µM (active); `OC(CCN1CCCC1)(c1ccccc1)C1CCCCC1` (stereo not given): “inactive”. As to `CNC(=O)c1ccccc1Sc1ccc2c(/C=C/c3ccccn3)n[nH]c2c1`, the Potency is 1.41 µM (active). As for `CC(C)C[C@@H]1[C@H](c2ccccc2)OC(=O)N1CCCN1CCCCCC1`, the Potency entry was “inactive”. For the compound `C=C(C)C1CC=C(C)C(O)C1` (stereo not given), the Potency result is “inactive”. Regarding `CCOc1ccccc1O`, the Potency result is “inactive”.

Consider `CCCCCCC`, for which the Potency result is “inactive”. As for `CS(=O)(=O)c1ccc(-c2cn3ccccc3n2)cc1`, the Potency entry was “inactive”. Regarding `O=c1[nH]c(=O)n([C@H]2O[C@H](CO)[C@@H](O)[C@@H]2O)cc1/C=C\Br`, the Potency result is “inactive”. As for `Cc1ccc(C)c(N)c1`, the Potency result was “inactive”. Take `CC1=CC(O)CC(C)(C)C1` (stereo not given): the Potency entry is “inactive”. As for `C[N+](C)(C)CCOC(=O)CCC(=O)OCC[N+](C)(C)C`, the Potency entry is “inactive”. On to `CC(=O)Nc1cccc(C)c1`, for which the Potency result is “inactive”. Consider `CCN(CCCCOC(=O)c1ccc(OC)c(OC)c1)C(C)Cc1ccc(OC)cc1` (stereo not given), for which the Potency result is “inactive”. Next, `Cc1ccc(O)cn1`: “inactive”; `C[C@]1(Cn2ccnn2)[C@H](C(=O)O)N2C(=O)C[C@H]2S1(=O)=O`: “inactive”. Take `CCCCOC(=O)/C=C\C(=O)OCCCC`: the Potency entry was “inactive”. The entry for `FC(F)(F)c1ccc(Cl)cc1Cl` is “inactive”; for `CC(=O)OCC[N+](C)(C)C` it is “inactive”; for `CN1CC(=O)N/C1=N/C(=O)Nc1cccc(Cl)c1` it is “inactive”. The entry for `CCOC(=O)C1=C(C)NC(C)=C(C(=O)OC)C1c1cccc(Cl)c1Cl` (stereo not given) is “inactive”. For the compound `CC(CC(C#N)(c1ccccc1)C(C)C)N(C)C` (stereo not given), the Potency result is “inactive”. Take `COc1c(N2CCNC(C)C2)c(F)cc2c(=O)c(C(=O)O)cn(C3CC3)c12` (stereo not given): the Potency entry is “inactive”. As for `CC(C)(C)C1CCC(=O)CC1`, the Potency result is “inactive”. The entry for `Oc1ccc(C(O)CNCCCCCCNCC(O)c2ccc(O)c(O)c2)cc1O` (stereo not given) is “inactive”; for `N#CC1(N)CCCCC1` it is “inactive”; for `CCOc1cccc(N)c1` it is “inactive”.

For `Cc1cc(CC(=O)O)c(C)n1-c1ccc(Cl)cc1`, the Potency result was “inactive”.

Source of the values: PubChem BioAssay (Tox21).
